# ChEMBL document CHEMBL2218924, “A broad activity screen in support of a chemogenomic map for kinase signalling research and drug discovery” (Biochem J, 2013)
# Columns and labels:
# [1] = biological target: MAP kinase-activated protein kinase 2 (Homo sapiens) (UniProt P49137); conditions: at 10 µM
# [2] = biological target: MAP kinase-activated protein kinase 3 (Homo sapiens) (UniProt Q16644); conditions: at 10 µM
# [3] = biological target: Serine/threonine-protein kinase MARK1 (Homo sapiens) (UniProt Q9P0L2); conditions: at 1 µM
# [4] = biological target: Serine/threonine-protein kinase MARK1 (Homo sapiens) (UniProt Q9P0L2); conditions: at 10 µM
# [5] = biological target: Dual specificity mitogen-activated protein kinase kinase 1 (Homo sapiens) (UniProt Q02750); conditions: at 1 µM
# Dual specificity mitogen-activated protein kinase kinase 1 (Homo sapiens), sequence (Q02750 whole entry): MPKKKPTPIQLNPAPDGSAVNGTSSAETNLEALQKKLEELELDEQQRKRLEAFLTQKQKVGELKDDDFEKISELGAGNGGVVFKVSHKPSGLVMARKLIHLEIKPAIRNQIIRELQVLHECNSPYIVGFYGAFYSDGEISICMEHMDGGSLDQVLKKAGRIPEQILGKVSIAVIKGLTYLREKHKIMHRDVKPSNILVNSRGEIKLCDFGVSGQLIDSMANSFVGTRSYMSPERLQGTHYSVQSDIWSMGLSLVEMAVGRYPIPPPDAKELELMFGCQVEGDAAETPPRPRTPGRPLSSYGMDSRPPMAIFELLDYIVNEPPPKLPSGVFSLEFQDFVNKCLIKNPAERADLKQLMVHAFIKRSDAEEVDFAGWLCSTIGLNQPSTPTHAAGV
# [6] = biological target: Dual specificity mitogen-activated protein kinase kinase 1 (Homo sapiens) (UniProt Q02750); conditions: at 10 µM
# [7] = biological target: Maternal embryonic leucine zipper kinase (Homo sapiens) (UniProt Q14680); conditions: at 1 µM
# Maternal embryonic leucine zipper kinase (Homo sapiens), sequence (Q14680 whole entry, looked up): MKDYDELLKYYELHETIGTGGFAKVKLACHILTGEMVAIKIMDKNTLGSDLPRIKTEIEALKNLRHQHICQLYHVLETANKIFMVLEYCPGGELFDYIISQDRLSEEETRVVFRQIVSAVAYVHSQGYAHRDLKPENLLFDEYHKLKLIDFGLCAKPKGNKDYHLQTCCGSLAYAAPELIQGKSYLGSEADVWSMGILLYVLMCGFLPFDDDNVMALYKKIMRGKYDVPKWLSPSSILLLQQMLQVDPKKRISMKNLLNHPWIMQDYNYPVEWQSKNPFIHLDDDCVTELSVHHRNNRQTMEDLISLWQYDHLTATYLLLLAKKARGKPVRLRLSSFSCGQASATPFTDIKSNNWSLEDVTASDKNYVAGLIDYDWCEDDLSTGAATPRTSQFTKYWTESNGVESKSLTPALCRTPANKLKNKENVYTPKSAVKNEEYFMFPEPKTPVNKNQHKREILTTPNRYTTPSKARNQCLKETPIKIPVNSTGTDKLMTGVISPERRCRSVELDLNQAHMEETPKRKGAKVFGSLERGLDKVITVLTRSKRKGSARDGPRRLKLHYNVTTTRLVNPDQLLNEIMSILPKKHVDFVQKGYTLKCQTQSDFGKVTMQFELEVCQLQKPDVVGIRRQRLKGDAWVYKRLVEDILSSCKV
# [8] = biological target: Maternal embryonic leucine zipper kinase (Homo sapiens) (UniProt Q14680); conditions: at 10 µM
# [9] = biological target: Misshapen-like kinase 1 (Homo sapiens) (UniProt Q8N4C8); conditions: at 1 µM
# [10] = biological target: T1, Dual specificity mitogen-activated protein kinase kinase 6 (Homo sapiens) (UniProt P52564); conditions: at 1 µM
# T1 sequence (whole entry): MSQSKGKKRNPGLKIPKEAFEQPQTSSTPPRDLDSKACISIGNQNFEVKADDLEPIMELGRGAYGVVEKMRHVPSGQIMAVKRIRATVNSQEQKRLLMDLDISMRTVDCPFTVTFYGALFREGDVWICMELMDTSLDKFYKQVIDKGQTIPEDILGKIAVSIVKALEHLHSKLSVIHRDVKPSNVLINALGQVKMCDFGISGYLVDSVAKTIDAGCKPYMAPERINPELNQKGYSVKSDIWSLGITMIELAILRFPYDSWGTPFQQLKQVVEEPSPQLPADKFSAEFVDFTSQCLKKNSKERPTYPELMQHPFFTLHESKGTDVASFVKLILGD
# [11] = biological target: T1, Dual specificity mitogen-activated protein kinase kinase 6 (Homo sapiens); conditions: at 10 µM
# [12] = biological target: Myosin light chain kinase, smooth muscle (Homo sapiens) (UniProt Q15746); conditions: at 1 µM
# Myosin light chain kinase, smooth muscle (Homo sapiens), sequence (Q15746 whole entry): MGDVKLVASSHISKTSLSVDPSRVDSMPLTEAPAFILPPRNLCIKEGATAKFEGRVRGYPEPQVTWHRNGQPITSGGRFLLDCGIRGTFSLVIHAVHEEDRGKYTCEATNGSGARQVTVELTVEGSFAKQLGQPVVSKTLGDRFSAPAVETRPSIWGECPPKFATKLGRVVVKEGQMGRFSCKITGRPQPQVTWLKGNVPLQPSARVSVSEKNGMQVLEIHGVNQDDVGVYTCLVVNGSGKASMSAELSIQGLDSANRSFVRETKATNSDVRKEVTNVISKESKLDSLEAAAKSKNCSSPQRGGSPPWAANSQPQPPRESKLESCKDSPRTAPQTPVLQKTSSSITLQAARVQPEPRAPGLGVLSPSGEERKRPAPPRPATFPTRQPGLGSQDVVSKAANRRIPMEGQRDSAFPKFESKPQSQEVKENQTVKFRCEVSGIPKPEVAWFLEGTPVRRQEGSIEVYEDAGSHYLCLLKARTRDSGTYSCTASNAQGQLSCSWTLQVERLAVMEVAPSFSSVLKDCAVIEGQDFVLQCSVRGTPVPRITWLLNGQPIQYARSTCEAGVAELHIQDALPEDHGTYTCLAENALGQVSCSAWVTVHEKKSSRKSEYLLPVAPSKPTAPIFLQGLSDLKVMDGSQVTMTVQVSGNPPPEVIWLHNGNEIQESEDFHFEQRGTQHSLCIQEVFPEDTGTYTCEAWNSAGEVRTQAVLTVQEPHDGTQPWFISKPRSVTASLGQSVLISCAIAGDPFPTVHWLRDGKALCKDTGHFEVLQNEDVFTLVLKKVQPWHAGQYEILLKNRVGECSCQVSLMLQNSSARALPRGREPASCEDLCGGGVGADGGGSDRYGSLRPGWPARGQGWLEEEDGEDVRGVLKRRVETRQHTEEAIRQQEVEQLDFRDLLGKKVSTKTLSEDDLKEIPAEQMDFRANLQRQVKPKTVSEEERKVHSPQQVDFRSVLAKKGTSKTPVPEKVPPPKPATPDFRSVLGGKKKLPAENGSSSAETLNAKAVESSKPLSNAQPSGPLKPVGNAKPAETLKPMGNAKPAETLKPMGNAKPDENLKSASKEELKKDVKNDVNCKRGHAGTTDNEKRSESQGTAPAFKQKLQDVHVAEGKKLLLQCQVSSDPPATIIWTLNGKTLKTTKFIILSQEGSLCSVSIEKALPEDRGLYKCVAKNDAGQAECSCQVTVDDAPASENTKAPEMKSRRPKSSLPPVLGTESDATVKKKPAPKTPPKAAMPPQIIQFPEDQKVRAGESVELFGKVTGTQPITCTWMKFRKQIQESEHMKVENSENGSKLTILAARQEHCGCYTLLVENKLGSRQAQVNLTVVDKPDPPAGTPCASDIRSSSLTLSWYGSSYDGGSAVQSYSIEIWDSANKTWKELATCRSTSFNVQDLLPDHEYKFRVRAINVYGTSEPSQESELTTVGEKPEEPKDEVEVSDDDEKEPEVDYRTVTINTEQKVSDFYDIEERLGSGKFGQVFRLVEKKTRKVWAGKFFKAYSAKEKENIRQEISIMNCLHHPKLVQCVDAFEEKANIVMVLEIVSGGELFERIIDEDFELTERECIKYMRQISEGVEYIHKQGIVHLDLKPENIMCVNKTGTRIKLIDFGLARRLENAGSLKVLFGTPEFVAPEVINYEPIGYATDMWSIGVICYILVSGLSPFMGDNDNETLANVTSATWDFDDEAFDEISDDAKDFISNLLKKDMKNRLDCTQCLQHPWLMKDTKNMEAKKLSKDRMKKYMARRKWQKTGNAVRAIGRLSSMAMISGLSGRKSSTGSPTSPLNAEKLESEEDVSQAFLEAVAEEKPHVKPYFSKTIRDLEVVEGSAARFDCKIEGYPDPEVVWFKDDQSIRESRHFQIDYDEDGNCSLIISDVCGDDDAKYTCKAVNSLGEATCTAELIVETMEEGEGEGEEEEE
# [13] = biological target: Myosin light chain kinase, smooth muscle (Homo sapiens) (UniProt Q15746); conditions: at 10 µM
# [14] = biological target: Mitogen-activated protein kinase kinase kinase 9 (Homo sapiens) (UniProt P80192); conditions: at 1 µM
# [15] = biological target: Mitogen-activated protein kinase kinase kinase 9 (Homo sapiens) (UniProt P80192); conditions: at 10 µM
# [16] = biological target: Serine/threonine-protein kinase MRCK alpha (Homo sapiens) (UniProt Q5VT25); conditions: at 10 µM
# Serine/threonine-protein kinase MRCK alpha (Homo sapiens), sequence (Q5VT25 whole entry): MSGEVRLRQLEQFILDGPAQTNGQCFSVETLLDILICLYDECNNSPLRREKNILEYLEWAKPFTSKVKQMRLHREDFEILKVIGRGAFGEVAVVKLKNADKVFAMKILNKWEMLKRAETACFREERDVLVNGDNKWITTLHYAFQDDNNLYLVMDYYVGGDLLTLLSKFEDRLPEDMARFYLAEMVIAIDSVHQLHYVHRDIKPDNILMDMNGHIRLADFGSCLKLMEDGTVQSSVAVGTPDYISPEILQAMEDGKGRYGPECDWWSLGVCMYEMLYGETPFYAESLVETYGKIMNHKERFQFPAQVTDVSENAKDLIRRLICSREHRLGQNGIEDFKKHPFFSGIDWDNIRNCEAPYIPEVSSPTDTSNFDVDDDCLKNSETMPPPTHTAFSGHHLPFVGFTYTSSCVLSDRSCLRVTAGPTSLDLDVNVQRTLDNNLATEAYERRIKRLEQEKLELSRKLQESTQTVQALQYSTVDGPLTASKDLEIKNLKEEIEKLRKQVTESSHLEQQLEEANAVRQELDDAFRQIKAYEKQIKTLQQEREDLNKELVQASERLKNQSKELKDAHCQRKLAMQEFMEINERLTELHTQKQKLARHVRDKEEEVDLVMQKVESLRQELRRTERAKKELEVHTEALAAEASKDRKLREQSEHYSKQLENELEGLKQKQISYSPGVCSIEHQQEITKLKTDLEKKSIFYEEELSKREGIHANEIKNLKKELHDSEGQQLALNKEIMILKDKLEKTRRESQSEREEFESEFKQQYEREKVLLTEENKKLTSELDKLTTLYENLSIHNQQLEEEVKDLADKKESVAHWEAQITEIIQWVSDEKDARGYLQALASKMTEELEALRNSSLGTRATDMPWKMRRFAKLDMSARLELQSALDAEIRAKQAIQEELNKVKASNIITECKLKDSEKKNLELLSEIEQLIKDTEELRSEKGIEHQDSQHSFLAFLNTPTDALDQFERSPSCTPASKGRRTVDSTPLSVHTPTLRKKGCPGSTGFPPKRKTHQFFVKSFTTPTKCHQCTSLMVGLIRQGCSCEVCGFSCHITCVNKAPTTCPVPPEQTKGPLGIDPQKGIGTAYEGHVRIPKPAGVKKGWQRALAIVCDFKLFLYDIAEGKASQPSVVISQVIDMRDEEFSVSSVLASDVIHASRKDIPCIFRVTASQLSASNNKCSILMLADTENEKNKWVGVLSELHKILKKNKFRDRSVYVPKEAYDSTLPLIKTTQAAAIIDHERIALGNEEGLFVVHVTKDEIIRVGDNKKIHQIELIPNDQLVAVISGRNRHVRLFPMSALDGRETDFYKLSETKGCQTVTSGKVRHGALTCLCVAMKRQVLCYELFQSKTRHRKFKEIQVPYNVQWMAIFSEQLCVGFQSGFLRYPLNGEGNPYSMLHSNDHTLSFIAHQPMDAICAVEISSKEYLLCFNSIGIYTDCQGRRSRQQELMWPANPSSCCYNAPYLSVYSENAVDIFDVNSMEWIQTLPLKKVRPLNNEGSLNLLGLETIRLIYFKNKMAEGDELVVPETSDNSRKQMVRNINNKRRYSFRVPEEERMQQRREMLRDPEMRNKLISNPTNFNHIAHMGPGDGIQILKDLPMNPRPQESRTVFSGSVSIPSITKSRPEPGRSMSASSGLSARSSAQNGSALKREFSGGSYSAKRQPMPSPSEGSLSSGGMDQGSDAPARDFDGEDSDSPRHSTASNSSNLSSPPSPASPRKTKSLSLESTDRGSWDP
# [17] = biological target: Misshapen-like kinase 1 (Homo sapiens) (UniProt Q8N4C8); conditions: at 10 µM
# [18] = biological target: T2, Dual specificity mitogen-activated protein kinase kinase 7 (Homo sapiens) (UniProt O14733); conditions: at 10 µM
# T2 sequence (whole entry): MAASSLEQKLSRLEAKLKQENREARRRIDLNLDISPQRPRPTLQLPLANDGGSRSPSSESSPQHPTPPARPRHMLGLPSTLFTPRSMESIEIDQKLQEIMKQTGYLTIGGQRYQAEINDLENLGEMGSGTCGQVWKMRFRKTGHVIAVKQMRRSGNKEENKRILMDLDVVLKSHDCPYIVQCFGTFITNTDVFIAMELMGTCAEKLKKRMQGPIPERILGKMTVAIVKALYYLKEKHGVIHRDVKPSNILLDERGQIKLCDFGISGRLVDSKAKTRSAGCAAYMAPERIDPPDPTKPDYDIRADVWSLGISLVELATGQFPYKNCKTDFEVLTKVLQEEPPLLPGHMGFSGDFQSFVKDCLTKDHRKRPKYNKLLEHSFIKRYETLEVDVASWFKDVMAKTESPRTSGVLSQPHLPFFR
# [19] = biological target: T2, Dual specificity mitogen-activated protein kinase kinase 7 (Homo sapiens); conditions: at 1 µM
# [20] = biological target: Serine/threonine-protein kinase MRCK alpha (Homo sapiens) (UniProt Q5VT25); conditions: at 1 µM
# MAP kinase-activated protein kinase 2 (Homo sapiens), sequence (P49137 whole entry, looked up): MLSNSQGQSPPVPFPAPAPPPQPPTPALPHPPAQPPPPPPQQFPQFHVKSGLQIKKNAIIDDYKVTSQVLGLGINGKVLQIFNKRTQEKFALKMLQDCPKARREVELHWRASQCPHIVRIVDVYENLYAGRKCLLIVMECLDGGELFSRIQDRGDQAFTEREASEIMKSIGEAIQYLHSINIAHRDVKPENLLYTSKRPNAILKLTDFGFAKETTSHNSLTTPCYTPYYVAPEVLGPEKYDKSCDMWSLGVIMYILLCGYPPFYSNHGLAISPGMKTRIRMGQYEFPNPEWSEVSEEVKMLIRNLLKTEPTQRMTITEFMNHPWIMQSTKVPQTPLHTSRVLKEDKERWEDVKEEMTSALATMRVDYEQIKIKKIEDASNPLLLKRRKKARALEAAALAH
SMILES,residual activity [1],residual activity [2],residual activity [3],residual activity [4],residual activity [5],residual activity [6],residual activity [7],residual activity [8],residual activity [9],residual activity [10],residual activity [11],residual activity [12],residual activity [13],residual activity [14],residual activity [15],residual activity [16],residual activity [17],residual activity [18],residual activity [19],residual activity [20]
CCCCc1c(-c2ccc(OC)cc2)[nH]c2nccnc12,109%,109%,78%,76%,140%,112%,74%,75%,104%,128%,80%,104%,83%,16%,19%,88%,,,,
O=C(O)/C=C/c1cc(Br)c(Br)c(Br)c1Br,79%,82%,104%,82%,106%,65%,82%,80%,105%,99%,84%,94%,22%,93%,72%,,87%,71%,,
N#C/C(=C\c1ccc(O)c(O)c1)C(=O)NCc1ccccc1,77%,,85%,88%,,,80%,72%,,89%,101%,101%,100%,,,87%,84%,68%,83%,
NCCNc1ncc(C(N)=O)c(Nc2cccc(C(F)(F)F)c2)n1,49%,72%,72%,30%,73%,25%,,,,18%,6%,67%,55%,30%,4%,105%,,38%,73%,104%
CCCC(=O)Oc1ccc2[nH]c(C(=O)c3cc4ccccc4[nH]3)cc2c1,87%,94%,80%,84%,93%,100%,88%,87%,82%,99%,,90%,97%,80%,88%,102%,82%,81%,104%,102%
O=C1Cc2c([nH]c3ccc([N+](=O)[O-])cc23)-c2ccccc2N1,50%,53%,34%,28%,103%,129%,81%,64%,60%,79%,77%,,,7%,5%,79%,36%,,73%,60%
O=C1NC(=O)C(c2c[nH]c3ccccc23)=C1c1c[nH]c2ccccc12,79%,,81%,37%,34%,7%,80%,27%,,,,61%,15%,43%,8%,,41%,117%,126%,
Nc1ncnc2c1c(-c1ccc(Oc3ccccc3)cc1)cn2C1CCCC1,77%,84%,74%,54%,48%,24%,72%,31%,93%,85%,89%,63%,45%,,,118%,82%,79%,95%,107%
Cn1sc(=O)n(Cc2ccccc2)c1=O,93%,,76%,70%,96%,,88%,65%,96%,,,90%,91%,92%,88%,92%,91%,,,98%
O=C1C(Cl)=C(N2C(=O)CCC2=O)C(=O)c2ccccc21,87%,100%,82%,81%,,67%,,70%,,,,,75%,96%,91%,94%,,78%,67%,
O=c1cc(N2CCOCC2)oc2c1ccc1ccccc12,87%,109%,93%,89%,,92%,92%,91%,102%,92%,86%,92%,77%,96%,101%,99%,110%,94%,102%,105%
CN(C)S(=O)(=O)c1ccc2c(c1)/C(=C/c1cc3c([nH]1)CCCC3)C(=O)N2,92%,92%,24%,17%,,83%,,95%,124%,91%,,,88%,84%,64%,,97%,95%,82%,
Nc1ncnc2[nH]nc(Nc3ccc(F)cc3)c12,95%,112%,,69%,60%,23%,,51%,,,74%,100%,78%,60%,12%,106%,48%,,,117%
O=c1cc(N2CCNCC2)oc2c(-c3ccccc3)cccc12,85%,89%,82%,89%,99%,89%,80%,78%,104%,92%,89%,93%,95%,88%,104%,,99%,79%,100%,86%
O=C1Nc2ccc(Cl)cc2/C1=C/c1cc(Cl)c(O)c(Cl)c1,71%,61%,69%,35%,99%,49%,60%,46%,35%,82%,38%,39%,37%,56%,18%,96%,35%,61%,95%,99%
O=C(NC(NC(=S)Nc1ccc(F)c([N+](=O)[O-])c1)C(Cl)(Cl)Cl)C(c1ccccc1)c1ccccc1 (stereo not drawn),78%,,96%,80%,,,76%,76%,,135%,80%,103%,79%,102%,103%,,,96%,,
O=C(c1cc2cc(O)ccc2[nH]1)c1cc2cc(O)ccc2[nH]1,51%,,40%,5%,80%,26%,27%,3%,21%,112%,,70%,35%,16%,4%,78%,4%,63%,113%,
O=C(c1ccccc1)c1ccc(N2CCOCC2)cc1O,89%,93%,93%,83%,80%,90%,85%,65%,85%,85%,79%,88%,87%,,,100%,60%,85%,98%,100%
CC(C)[C@H](CO)Nc1nc(Nc2cc(N)cc(Cl)c2)c2ncn(C(C)C)c2n1,117%,,92%,38%,,,,,,93%,78%,82%,29%,,,,73%,,95%,122%
COc1ccc2c(c1)c(C1=C(c3c[nH]c4ccccc34)C(=O)NC1=O)cn2CCCN(C)C,,135%,75%,53%,102%,75%,54%,26%,,110%,,51%,15%,63%,15%,80%,61%,104%,,74%
O=C1NC(=O)c2c1c1c3ccccc3[nH]c1n1cncc21,89%,82%,25%,21%,59%,67%,27%,10%,77%,69%,21%,11%,8%,33%,12%,90%,45%,27%,42%,99%
CSc1nc(-c2ccc(F)cc2)c(-c2ccnc(NC(C)c3ccccc3)c2)[nH]1 (stereo not drawn),98%,,94%,76%,,,88%,61%,,70%,-2%,,68%,99%,85%,,59%,48%,99%,
COc1cc2nccc(Oc3ccc(NC(=S)NC(=O)c4ccccc4C)cc3)c2cc1OC,66%,56%,81%,75%,86%,68%,98%,84%,77%,65%,71%,67%,80%,63%,41%,124%,69%,87%,93%,
Cn1c2ccccc2c2c3c(c4c5ccccc5n(CCC#N)c4c21)CNC3=O,,77%,4%,5%,36%,34%,9%,4%,21%,0%,1%,16%,11%,2%,2%,79%,16%,34%,52%,
O=C1NC(=O)C(c2cn(CCCO)c3ncccc23)=C1c1cnccn1,93%,100%,81%,79%,,,78%,68%,,85%,77%,84%,78%,75%,55%,,,99%,100%,
COc1cc2ncnc(Nc3cccc(Cl)c3)c2cc1OC,105%,65%,,83%,114%,71%,89%,59%,,47%,26%,64%,28%,76%,21%,111%,76%,,,107%
CC(C)(C)c1nc2c3ccc(F)cc3c3c(=O)[nH]ccc3c2[nH]1,62%,,29%,14%,66%,20%,2%,2%,81%,39%,41%,2%,4%,9%,21%,,78%,35%,69%,
CC(C)c1nn(-c2c(Cl)cccc2Cl)c2nc(Cc3ccc(OCCO)cc3)[nH]c(=O)c12,89%,91%,80%,47%,82%,,65%,67%,97%,,90%,105%,99%,86%,48%,102%,93%,77%,84%,106%
NC(=O)Nc1sc(-c2ccc(F)cc2)cc1C(N)=O,83%,86%,57%,17%,44%,34%,72%,24%,81%,97%,41%,92%,31%,9%,1%,,47%,44%,96%,
